SMILES strings stand for the structures. “And” between values parts separate entries of the source, which are not always exact repeats. Equal entries are not always repeated. Results filed as inconclusive are left out. The source made the active and inactive calls. The call rests on the fitted dose curve; in most records, active means well fitted curve in either direction with a large enough effect (not every such curve was filed as active); inconclusive means small, poorly fitted or top-dose-only effect, or another doubt; inactive means flat fitted curve, though single readings scatter.
On the % scale 0 is the no-effect control and ±100 the full control effect.

The nature of this test: AP1 Signaling Pathway (AID 357). As to conditions: ME-180 (cervical carcinoma) AP-1-bla reporter, EGF-induced, beta-lactamase ratio, 5 h; at 17.2 µM (top of the series). The essentials: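 Cells are seeded overnight, exposed to compound titrations and an EC50 level of EGF for 5 hours at 37 °C, then loaded with CCF4 dye for 2.5 hours. Beta-lactamase activity under the AP-1 element is read as a blue/green ratio.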
Turning to `Nc1nc2c(ncn2COCCO)c(=O)[nH]1`, the activity change, negative = inhibition is 10.5% (inactive) and -13.7% (inactive).
For `N#Cc1ccc(C(c2ccc(C#N)cc2)n2cncn2)cc1` the value was -15.5% (inactive); for `CC(C[N+](C)(C)C)OC(N)=O` (stereo not given), 1.75% (inactive); for `Cc1[nH]c(=O)c(C#N)cc1-c1ccncc1`, 8.13% (inactive).
As for `O=c1n(CCCN2CCN(c3cccc(Cl)c3)CC2)nc2ccccn12`, the figure is -7.19% (inactive) and -2.29% (inactive); as for `C[C@]12CCC(=O)C=C1CC[C@@H]1[C@@H]2[C@@H](O)C[C@@]2(C)[C@H]1CC[C@]2(O)C(=O)CO`, -3.8% (inactive).
Take `CN1CCN(CCCN2c3ccccc3Sc3ccc(C(F)(F)F)cc32)CC1`: the activity change, negative = inhibition is 7.77% (inactive) and 23.2% (inactive).
Consider `O=C1CCc2cc(OCCCCc3nnnn3C3CCCCC3)ccc2N1`, for which the activity change, negative = inhibition is -11% (inactive).
As for `NNCCc1ccccc1`, the figure is -1.06% (inactive).
With `N=c1nc(N2CCCCC2)cc(N)n1O`, the activity change, negative = inhibition is -4.3% (inactive) and 1.82% (inactive).
As for `CCCCNc1cc(C(=O)O)cc(S(N)(=O)=O)c1Oc1ccccc1`, the figure is 2.74% (inactive) and -1.68% (inactive); as for `C1COC(NC(C2CC2)C2CC2)=N1`, -19.2% (inactive) and -1.91% (inactive); as for `NS(=O)(=O)c1cc2c(cc1Cl)NC=NS2(=O)=O`, 10.4% (inactive) and 2.47% (inactive).
On to `Nc1nc2ccc(OC(F)(F)F)cc2s1`, for which the activity change, negative = inhibition is 7.09% (inactive) and 1.61% (inactive).
For `Cc1ccc(N(CC2=NCCN2)c2cccc(O)c2)cc1` the value was 6.96% (inactive) and 4.13% (inactive) and 12.9% (inactive).
